# MARV entry inh = Marburg virus entry inhibition; Marburg virus pseudotyped entry inhibition, cell reporter; Potency, µM (highest dose often 37.8 µM), inactives show top-dose activity change, negative = inhibition, usual class: inhibitors; 1.8% of 300,000 active; AID 540276; calls by dose curve; tested in HEK293 cells; also: potency is read from the fitted curve at half-maximal effect
# HCV inh = blocks hepatitis C virus; Huh7.5.1 HCVcc-Cre infection, luciferase reporter, 44 h; Potency, µM (highest dose often 41.8 µM), without a hit: at the top dose activity change, negative = inhibition, actives largely listed as inhibitors; 3.4% of 340,000 active; active = well fitted inhibition curve with a large enough effect; inconclusive = small, poorly fitted or top-dose-only effect, or another doubt; inactive = no such curve, though single readings can be large or run the other way; also: potency is read from the fitted curve at half-maximal effect
#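 Reporter virus HCVcc-Cre (~0.5 moi) infects cells exposed to compound; seeding density 1,000 cells/well with 4 h settling beforehand. Luminescence, 15 sec read, taken 44 h post-infection following a 15 min RT substrate incubation.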
# FMDV antiviral = antivirals against foot and mouth disease virus; 1.2% of 410,000 active; Potency, µM (titrated, usually from 57.9 µM), inactives show top-dose activity change, negative = inhibition, hits mostly inhibitors; FMDV antiviral cell-based qHTS; calls by dose curve; tested in HEK293T cells; also: read-out not given here; potency is read from the fitted curve at half-maximal effect; nearly all actives have a fitted effect of over 45% in size
# LASV entry inh = blocks Lassa virus binding to or entry into cells; AID 540256; 1.2% of 300,000 active; Lassa virus pseudotype entry inhibition, cell reporter; Potency, µM (titrated, usually from 37.9 µM), without a hit: at the highest dose activity change, negative = inhibition, most hits filed as inhibitors; calls by dose curve; tested in HEK293 cells; also: potency is read from the fitted curve at half-maximal effect; nearly all actives have a fitted effect of over 50% in size
# HCMV antiviral = human cytomegalovirus inhibition. HFF cells, HCMV-luciferase reporter, 72 h; active compounds read low. 4.5% of 410,000 active. activity change, negative = inhibition, % at 57.5 µM; in the data active = activity change below about -60%; inconclusive = no clear call, values can overlap the other calls; inactive = above about -39%
#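 Two-dose cell screen: HFF monolayers treated with compounds and infected with luciferase-expressing HCMV at 1 PFU/cell, 72 h at 37C, then lysed for luciferase measurement.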
# The depositor's hits bear a star; ? = inconclusive; · = no result shown; + = active, no number; ! = not active in a repeat; [ ] = another dose, or the depositor's remark. Rows were chosen to be rich in hits. Some 7.9% of all compounds tested hit in one or more screens of this group. % is scaled to controls: 0 for no effect and ±100 for the full control effect.
SMILES,MARV entry inh,HCV inh,FMDV antiviral,LASV entry inh,HCMV antiviral
CCc1ccccc1NC(=O)Nc1cccn(Cc2ccccc2F)c1=O,·,11µM*,?,·,-12
COc1ccc(OC)c(N/C(C)=C/C(=O)c2ccccc2)c1,?,-11%,10%,26%,49
COc1cccc(CC(=O)OC(C)C(=O)Nc2ccc(Cl)cn2)c1 (stereo not drawn),-11%,-9%,-11%,6%[46.1 µM],-1
CCOC(=O)c1sc(N(Cc2ccccc2)C(=O)COC(=O)c2ccc(O)cc2)nc1C,?,?,0%,2.1µM*,?
COc1cc(Cl)c(C)cc1NC(=O)CSc1cc(-c2ccccc2)nc(C)n1,-1%[46.1 µM],·,-20%,-5%[46.1 µM],-35
Cc1ccc(NC(=S)NNC(=O)c2c(Cl)c(C)nn2C)cc1,-18%,1%,0%,?,-73*
COCCCNC(=O)c1c(N)n(-c2ccc(S(N)(=O)=O)cc2)c2nc3ccccc3nc12,2%,-18%,-25%,-22%,-18
COc1ccc(C(C(=O)NC2CCCCC2)N(C(=O)c2ccccn2)c2cccnc2)cc1 (stereo not drawn),-2%[46.1 µM],8%,2%,7%,71
CCN(CC)C(=O)[C@H]1CC(CC(=O)NC(C)(C)C)C(=O)N2CCc3c([nH]c4ccccc34)[C@]12C (stereo partly drawn),·,7%,-14%,·,-7
CCN1CCN(C(=O)c2cc(COc3c(C)cccc3C)on2)CC1,16%[46.1 µM],13%,17%,18%[46.1 µM],-27
Cn1cc(CN(CCCN2CCOCC2)C(=S)Nc2cccc(Cl)c2)c2ccccc21,?,8.9µM*,-16%,?,-78*
COc1ccc(C(=O)c2c3ccccc3[n+]([O-])n2CCCN)cc1,·,12%,-3%,·,-96*!
Cc1nc2ccc(S(=O)(=O)NC(C(=O)NCc3ccco3)C(C)C)cc2s1 (stereo not drawn),·,5%,-17%,·,-64*
CCN(CC)S(=O)(=O)c1ccc(C(=O)OCC(=O)Nc2ccc(-c3nc4ccc(C)cc4s3)cc2)cc1,?,?,?,?,11
OCC1NCC(O)C(O)C1O (stereo not drawn),?,·,·,9%,·
COc1ccc(C#Cc2ccc3c(c2)O[C@@H](CN(C)C(=O)Nc2cccc(OC)c2)[C@H](C)CN([C@@H](C)CO)S3(=O)=O)cc1,·,·,35%,·,-35
CSC1=NC(C(Cl)(Cl)Cl)N=C(c2ccc(C)cc2)N1 (stereo not drawn),-20%[46.1 µM],?,-22%,-29%,-71*
Cc1cc(NC(=O)c2cc(-c3ccc(F)cc3)on2)nn1Cc1ccc(Cl)cc1,17%[46.1 µM],·,?,23%[46.1 µM],-21
COc1cc(C(=O)Nc2ccc3oc(-c4ccccc4)nc3c2)cc(OC)c1OC,·,·,?,?,-81*
Cc1cc(SCC(=O)c2ccc(O)c(O)c2)n2nc(C)c(-c3ccccc3)c2n1,·,11µM*,-22%,·,-30
Oc1ccc(N2CCN(c3ncnc4sc5c(c34)CCC5)CC2)cc1,?,?,?,-12%,-82*
COC(=O)C[C@H]1C[C@H]2c3cc(NC(=O)C4CCOCC4)ccc3O[C@H]2[C@@H](CO)O1,·,·,-14%,·,-4
CCCCN1C(=O)NC(c2ccc(OC)cc2)C(C(=O)OCc2ccccc2)=C1C (stereo not drawn),·,?,-28%,·,-15
CC(C)NC(=O)[C@@H]1C[C@@H](Sc2nc3ccccc3[nH]2)CN1C1Cc2ccccc2C1,·,·,1%,·,·
O=c1oc2ccccc2n1CSC1=NCCS1,-19%,?,0%,?,-62*
SMILES,MARV entry inh,HCV inh,FMDV antiviral,LASV entry inh,HCMV antiviral
Cn1c(=O)c2c(SCC(=O)NCc3ccco3)nc(-c3ccccc3)nc2n(C)c1=O,·,·,-11%,13%[46.1 µM],6
CC1CN(C(=O)COc2coc(CN3CCc4ccccc4C3)cc2=O)CC(C)O1 (stereo not drawn),-1%,16%,6%,0%,-14
O=C(Nc1sc2c(c1C(=O)O)CCCC2)c1cccs1,9.2µM*,?,14%,?,26
COc1ccc(C)cc1NC(=O)Cn1c(=O)oc2cc(S(=O)(=O)NCc3ccccc3)ccc21,·,·,14%,18%[46.1 µM],+
COCCn1nnnc1C(c1ccc(Cl)cc1)N1CCSCC1 (stereo not drawn),-15%,16%,·,7%,-1
COc1cccc(/C=C/C(=C2/C(=O)N(c3ccccc3)N=C2C)c2ccc(C)cc2)c1OC,18%,5%,?,10%,-10
COc1ccc(C(=O)Nc2ccccn2)cc1S(=O)(=O)N1CCOCC1,18%,3%,-9%,5%,24
Cc1ccc(C)c(N2CCN(C(=O)CCS(=O)(=O)c3ccc4c(c3)NC(=O)C(C)S4)CC2)c1 (stereo not drawn),·,2.8µM*,16µM*,·,+
CCOC(=O)N1CCN(C(=O)c2ccc(S(=O)(=O)Nc3ccc(C)cc3)cc2)CC1,?,?,-25%,?,-69*
CCOC(=O)N1CCN(C(=O)c2cc(COc3cccc(C(C)=O)c3)on2)CC1,-11%,17%,-19%,2%,36
CCN(CC)c1ccc(NC(=O)c2cnc3ccccn3c2=O)c(C)c1,-26%,-19%,-4%,-14%[14.3 µM],-73*
O=C(NCCc1csc(-c2ccc(F)cc2)n1)c1c(F)cccc1Cl,·,·,-4%,?,-38
O=C(Nc1cc(S(=O)(=O)N2CCOCC2)ccc1N1CCOCC1)c1ccc([N+](=O)[O-])s1,·,13µM*,-20%,·,?
COc1ccc(CN(CCC#N)CCC2(c3ccccc3)CC(C)N(C)CC2C)cc1OC (stereo not drawn),13µM*,-14%,-7%,-15%,-18
COc1ccc(N2CC(NC(=O)c3ccco3)CC2=O)cc1OC (stereo not drawn),·,·,-13%,-2%[46.1 µM],-3
COc1ccc2oc(=O)c(C(=O)N3CCN(c4ccccc4)CC3)cc2c1,27%,0%,·,1%,-2
O=C(c1ccccc1)c1ccc(C(=O)N2CCN(c3ccccc3O)CC2)cc1,·,·,?,·,-65*
Cc1nc(N(C)Cc2ccccc2)c2nnn(Cc3ccccc3)c2n1,0%,-6%,-21%,-24%,0
O=C(NCc1cccc(F)c1)c1ccccc1NC(=O)c1nsc2ccccc12,·,·,0%,-29%[46.1 µM],0
CCC1CN(Cc2c(C)nc3sccn23)Cc2cc(OC)ccc2O1 (stereo not drawn),·,·,-10%,·,·
Cc1cccc(N2CCN(C(=S)Nc3ccc4nc5n(c(=O)c4c3)CCCCC5)CC2)c1C,12%[46.1 µM],6.3µM*,?,·,73
CCCNC1=C(C)C(=O)C2=C(C1=O)C(COC(N)=O)[C@]1(OC)C3NC3CN21 (stereo partly drawn),6.3µM*,?,-3%,?,-69*
Cn1c(=O)c2c(nc(NCc3ccccc3)n2Cc2ccccc2)n(C)c1=O,6%[46.1 µM],·,-29%,-26%[46.1 µM],-6
